Inconclusive results are not listed. Unmarked numbers belong to inactive results. Calls of active or inactive are those of the source. The call rests on the fitted dose curve; in most records, active means well fitted inhibition curve with a large enough effect; inconclusive means small, poorly fitted or top-dose-only effect; inactive means flat fitted curve, though single readings scatter.
target: Calcium and integrin-binding protein 1 (Homo sapiens) (UniProt Q99828); assay: Primary qHTS for Identification of Calcium Integrin Binding Protein 1 (CIB1) Competitor (AID 1508620); conditions: CIB1-GST / FITC-alphaIIb peptide fluorescence polarization; series mostly up to 57.7 µM; activity change, negative = inhibition: at the top concentration; further: top concentration of the series differs between compounds
Sequence (Q99828 whole entry, looked up): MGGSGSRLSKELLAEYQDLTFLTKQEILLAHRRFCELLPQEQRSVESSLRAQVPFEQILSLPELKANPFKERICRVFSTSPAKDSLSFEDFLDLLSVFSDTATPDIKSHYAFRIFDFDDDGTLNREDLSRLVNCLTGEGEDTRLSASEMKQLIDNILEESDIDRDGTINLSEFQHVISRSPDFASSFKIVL
Summary of the method: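 Fluorescence polarization competition: GST-tagged CIB1 (1 uM final) preincubated with compound 15 min at room temperature, then FITC-labelled alphaIIb peptide (100 nM final) added. After 15 min at room temperature, polarization read at Ex 480/Em 540.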
On the % scale 0 is the no-effect control and ±100 the full control effect.

SMILES	activity change, negative = inhibition	outcome
C=C1C(=CC=C2CCC[C@]3(C)[C@@H]([C@H](C)C=C[C@H](C)C(C)C)CC[C@@H]23)C[C@@H](O)C[C@@H]1O	-1.07%	–
CN[C@H]1CCc2cc(OC)c(OC)c(OC)c2-c2ccc(OC)c(=O)cc21	3.51%	–
O=C(C=Cc1cccnc1)NCCCCC1CCN(C(=O)c2ccccc2)CC1	0.73%	–
O=C(O)c1ccc2cc(-c3ccc(O)c(C45CC6CC(CC(C6)C4)C5)c3)ccc2c1	-2.29%	–
Cc1cc(C(=O)N2CCN(c3cccc(Cl)c3)CC2)n(-c2ccccc2)n1	–	inactive
Nc1ccc(C(=O)c2cc3c(ccc4ccccc43)[nH]2)cc1	-8.01%	–
CC(C)[C@H](C(=O)Nc1ccc(C(=O)NO)cc1)c1ccccc1	2.11%	–
COc1ccc(CC2c3cc(OC)c(OC)cc3CC[N+]2(C)CCC(=O)OCCCCCOC(=O)CC[N+]2(C)CCc3cc(OC)c(OC)cc3C2Cc2ccc(OC)c(OC)c2)cc1OC (centres undefined)	-3.2% [at 6.45 µM]	–
CC(C)C[C@H](NC(=O)CNC(=O)c1cc(Cl)ccc1Cl)B(O)O	-0.746%	–
COc1cc2ncnc(Nc3ccc(F)c(Cl)c3)c2cc1NC(=O)C=CCN1CCCCC1	0.496%	–
COc1c(N2C[C@@H]3CCCN[C@H]3C2)c(F)cc2c(=O)c(C(=O)O)cn(C3CC3)c12	-9.41%	–
CC1(C)O[C@@H]2C[C@@H]3[C@H]4C[C@@H](F)C5=CC(=O)C=C[C@]5(C)[C@@]4(F)[C@@H](O)C[C@]3(C)[C@]2(C(=O)CO)O1	-4.57%	–
Cc1cc(Nc2cc(N3CCN(C)CC3)nc(C=Cc3ccccc3)n2)n[nH]1	10.8% [at 114 µM]	–
C=C1C(=CC=C2CCCC3(C)[C@@H]([C@H](C)C=CC=CC(O)(CC)CC)CC[C@@H]23)C[C@@H](O)C[C@@H]1O (some centres undefined)	-1.62%	–
Nc1ccc(S(=O)(=O)Nc2ncccn2)cc1	1.67%	–
CC[C@H]1CN2CCc3cc(OC)c(OC)cc3[C@H]2C[C@@H]1C[C@@H]1NCCc2cc(OC)c(OC)cc21	-0.881%	–
COc1ccc(C=Cc2cc(OC)c(OC)c(OC)c2)cc1O	-2.2%	–
CC(C)=CCCC(C)=CCCC(C)=CCSc1ccccc1C(=O)O	-10.1%	–
CCC1=C[C@@H]2CN(C1)Cc1c([nH]c3ccccc13)[C@@](C(=O)OC)(c1cc3c(cc1OC)N(C)[C@@H]1[C@@](O)(C(=O)OC)[C@H](OC(C)=O)[C@]4(CC)C=CCN5CC[C@]31[C@@H]54)C2	-0.177%	–
C[C@@H]1CN(CC(=O)Nc2ccc3c(c2)Cc2cccc(-c4cc(=O)cc(N5CCOCC5)o4)c2S3)C[C@H](C)O1	-3.82%	–

SMILES	activity change, negative = inhibition	outcome
Cc1cnc(Nc2ccc(F)cc2Cl)nc1-c1c[nH]c(C(=O)N[C@H](CO)c2cccc(Cl)c2)c1	–	inactive
CC[C@@H]1C(=O)N(C)c2cnc(Nc3ccc(C(=O)NC4CCN(C)CC4)cc3OC)nc2N1C1CCCC1	-4.22%	–
Cn1cncc1[C@@](N)(c1ccc(Cl)cc1)c1ccc2c(c1)c(-c1cccc(Cl)c1)cc(=O)n2C	-3.02%	–
CC1(C)OC2=C(C(=O)c3ccccc3C2=O)[C@H](NCc2ccccc2)[C@H]1O	-5.42%	–
CC(NCc1ccc2c(c1)nc(NC(=O)c1ccc(-c3cn[nH]c3)s1)n2CC(C)(C)O)C(C)(C)C (centres undefined)	–	inactive
CCC[C@H](NC(=O)C(C#N)=Cc1cccc(Br)n1)c1ccccc1	-8.26%	–
CN(C)CC=CC(=O)Nc1cc2c(Nc3ccc(F)c(Cl)c3)ncnc2cc1O[C@H]1CCOC1	-0.213%	–
CC(C)(C)c1cnc(CSc2cnc(NC(=O)C3CCNCC3)s2)o1	-0.419%	–
Cc1[nH]c2ccccc2c1CCNCc1ccc(C=CC(=O)NO)cc1	-0.781%	–
CN1CCN(c2ccc3nc(-c4c(N)c5c(F)cccc5[nH]c4=O)[nH]c3c2)CC1	0.0456%	–
O=C(C=Cc1cccc(S(=O)(=O)Nc2ccccc2)c1)NO	-5.15% [at 114 µM]	–
COc1cc2ncn(-c3cc(OCc4ccccc4C(F)(F)F)c(C(N)=O)s3)c2cc1OC	-1.15%	–
CN1c2cc(O)c(N=NC(N)=O)cc2CC1S(=O)(=O)O (centres undefined)	-4.12%	–
CC=C1NC(=O)[C@H]2CSSCCC=C[C@H](CC(=O)N[C@H](C(C)C)C(=O)N2)OC(=O)[C@H](C(C)C)NC1=O	3.2%	–
COc1cc(OC2CCN(C)CC2)ccc1Nc1ncc2c(n1)n(C1CCCC1)c(=O)n2C	-2.65%	–
O=C(NC1CCNCC1)c1[nH]ncc1NC(=O)c1c(Cl)cccc1Cl	-3.17%	–
Cc1ccc(-c2ncn(-c3ccc(Nc4nccc(-c5cccc(N6CCOCC6)c5)n4)cc3)n2)cn1	0.486%	–
CC(C)(C)OC(=O)Nc1ccc(-c2cc(C(=O)NCCCCCCC(=O)NO)no2)cc1	-0.285%	–
CCCCc1nc2cc(C=CC(=O)NO)ccc2n1CCN(CC)CC	-0.706%	–
